The target of experiment [1] is Calcium and integrin-binding protein 1 (Homo sapiens) (UniProt Q99828). Briefly: Primary qHTS for Identification of Calcium Integrin Binding Protein 1 (CIB1) Competitor (AID 1508620).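 Further: GST tagged CIB1 binding a fluorescein labelled alphaIIb integrin peptide tracer; top concentration of the series differs between compounds; on the % scale 0 is the no-effect control and ±100 the full control effect.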 The method in brief:
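Fluorescence polarization competition: CIB1-GST (1 uM final) preincubated with compound 15 min at room temperature, then FITC-labeled alphaIIb peptide (100 nM final) added for another 15 min. Polarization read at Ex 480/Em 540.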
In general terms: In qHTS, concentration-response curves come from the screen itself.

A short description of experiment [2]: Primary qHTS for small molecule stabilizers of the endoplasmic reticulum resident proteome: Secreted ER Calcium Modulated Protein (SERCaMP) assay (AID 1508630). Further: on the % scale 0 is the no-effect control and ±100 the full control effect. The method in brief: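 GLuc-SERCaMP-expressing SH-SY5Y cells, pretreated 16 h with compound, are challenged with thapsigargin to empty ER calcium stores; after 4 h, coelenterazine is added directly to the medium and luminescence is imaged.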

The nature of experiment [3]: Primary qHTS for inhibitors of La Crosse Virus (LACV) - induced cell death in SH-SY5Y cells (AID 1508616).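 Further: top concentration of the series differs between compounds; 0% = infected DMSO wells and 100% = uninfected DMSO wells; higher means more rescue of cells from virus-induced death.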 The method in brief:
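Luminescent ATP readout (ATPLite 1step, 5 min room temperature) measured rescue from LACV-induced death after 6 days of infection at 0.01 MOI; normalized to infected DMSO wells and uninfected DMSO wells.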

A short description of experiment [4]: A High-Content qHTS Against Drug Library for the Identification of Small Molecules that Inhibit DYT1 Early Onset Primary Dystonia-Associated Cell Pathology (AID 1645839; calls by dose curve). The method in brief: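 Readout: %pathology, the punctate EGFP-TorsinA distribution from imaging, as the primary channel and cell count as the toxicity counterscreen. HEK293 Flp-In cells expressing delE TorsinA were induced with tetracycline and treated with compound for 48 h.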

The target of experiment [5] is Cytochrome P450 2D6 (Homo sapiens) (UniProt P10635). Briefly: Cytochrome P450 family 2 subfamily D member 6 (CYP2D6) small molecule antagonists: luciferase biochemical (cell-free) qHTS assay (AID 1645840; active means well fitted curve in the direction sought with a large enough effect in the repeat runs; an effect the other way counts as inactive or inconclusive; further: nearly all actives have a fitted effect of over 55% in size; further: potency means the concentration at half of the fitted maximal effect). The method in brief:
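P450-Glo luminescent screen: recombinant CYP2D6 enzyme–proluciferin substrate mix preincubated with compound 10 min at room temperature, then NADPH regeneration added for 1 h at room temperature. Detection reagent added for 20 min; luciferin light read as relative luminescence units.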

Experiment [6] addresses Cytochrome P450 2C9 (Homo sapiens) (UniProt P11712). Briefly: Cytochrome P450 family 2 subfamily C member 9 (CYP2C9) small molecule antagonists: luciferase biochemical (cell-free) qHTS assay (AID 1645842; active means well fitted curve in the direction sought with a large enough effect in the repeat runs; an effect the other way counts as inactive or inconclusive; further: nearly all actives have a fitted effect of over 55% in size; further: potency means the concentration at half of the fitted maximal effect; on activity change, negative = inhibition: on the % scale 0 is the no-effect control and ±100 the full control effect). The method in brief: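 Luminescence, after 20 min with luciferin detection reagent, reflected CYP2C9 turnover during a 1 h NADPH-driven reaction at 37C. Enzyme-substrate mix contained 0.4% bovine serum albumin and was preincubated with compound 10 min at room temperature.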

Experiment [7] is described as follows: Cytotoxicity counterscreen for inhibitors of SARS-CoV-2 cell entry (AID 1645845; calls by dose curve; further: nearly all actives have a fitted effect of over 50% in size; further: potency means the concentration at half of the fitted maximal effect). In short, it runs like this:
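Expi293F/hACE2 cells seeded overnight; cpd pin-transferred in DMSO, 1 h preincubation, + media, 48 h 37 C 5% CO2; ATPLite 1step luminescence; normalized to cells and no cells.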
Background: A counterscreen serves to expose hits that act by an unwanted route or on another target.

Experiment [8] is described as follows: Primary qHTS to identify inhibitors of SARS-CoV-2 cell entry (AID 1645846; calls by dose curve; further: nearly all actives have a fitted effect of over 45% in size; further: potency means the concentration at half of the fitted maximal effect). The following applies: activity change, negative = inhibition: at 57.1 µM (top of the series) unless noted. The method in brief:
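Luminescence readout (Bright-Glo luciferase) 48 h after pseudoparticle addition. HEK293-ACE2 cells, 1500/well; compound pre-incubation 1 h; Normalized to spike PP and bald PP.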

Experiment [9] in a line: VSVG counterscreen qHTS to identify inhibitors of SARS-CoV-2 cell entry (AID 1645847; calls by dose curve; further: potency means the concentration at half of the fitted maximal effect; nearly all actives have a fitted effect of over 65% in size). In short, it runs like this: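 HEK293-ACE2 cells (Expi293F stably expressing human ACE2) were pretreated with compound for 1 h at 37 °C, then infected with MLV-based VSV-G pseudotyped particles for 48 h. Luciferase luminescence was normalized to VSV-G PP and bald PP wells.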
For another experiment, the target named is Papain (Carica papaya) (UniProt P00784). Briefly: Primary qHTS assay for inhibitors of the protease papain (AID 1645873).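 Further: papain turnover of Z-FR-AMC read as the AMC fluorescence gain over 10 min; on the % scale 0 is the no-effect control and ±100 the full control effect.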

Our source for the Potency, outcome and activity change, negative = inhibition values is PubChem BioAssay (NCATS).

Where “and” joins values, the source holds several entries; their conditions need not be identical. Identical values can stand only once. Records with an inconclusive call do not appear. Calls of active or inactive are those of the source. Unless noted, the call rests on the fitted dose curve; in most records, active means well fitted curve in the direction sought with a large enough effect; inconclusive means small, poorly fitted or top-dose-only effect, or another doubt; inactive means no such curve, though single readings can be large; an effect the other way counts as inactive or inconclusive.

Chain of Calcium and integrin-binding protein 1 (Homo sapiens) (Q99828 whole entry, looked up): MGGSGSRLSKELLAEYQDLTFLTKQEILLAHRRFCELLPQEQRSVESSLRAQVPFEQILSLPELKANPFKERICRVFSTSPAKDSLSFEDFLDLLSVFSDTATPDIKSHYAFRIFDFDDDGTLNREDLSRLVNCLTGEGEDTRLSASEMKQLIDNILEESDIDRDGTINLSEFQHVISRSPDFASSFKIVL
Chain of Cytochrome P450 2C9 (Homo sapiens) (P11712 whole entry, looked up): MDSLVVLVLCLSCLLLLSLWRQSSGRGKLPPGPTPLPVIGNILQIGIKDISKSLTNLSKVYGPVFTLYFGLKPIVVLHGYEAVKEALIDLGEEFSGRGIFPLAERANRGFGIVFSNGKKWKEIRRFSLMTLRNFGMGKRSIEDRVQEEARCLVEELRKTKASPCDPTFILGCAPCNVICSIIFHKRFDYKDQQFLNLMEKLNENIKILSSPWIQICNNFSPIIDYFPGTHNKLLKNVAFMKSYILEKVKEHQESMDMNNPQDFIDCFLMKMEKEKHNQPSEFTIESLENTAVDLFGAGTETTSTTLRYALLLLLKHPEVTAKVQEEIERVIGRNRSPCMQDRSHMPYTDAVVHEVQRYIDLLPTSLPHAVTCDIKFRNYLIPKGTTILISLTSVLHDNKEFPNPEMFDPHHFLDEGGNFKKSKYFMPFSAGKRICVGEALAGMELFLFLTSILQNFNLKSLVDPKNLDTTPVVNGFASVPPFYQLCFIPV
Chain of Cytochrome P450 2D6 (Homo sapiens) (P10635 whole entry, looked up): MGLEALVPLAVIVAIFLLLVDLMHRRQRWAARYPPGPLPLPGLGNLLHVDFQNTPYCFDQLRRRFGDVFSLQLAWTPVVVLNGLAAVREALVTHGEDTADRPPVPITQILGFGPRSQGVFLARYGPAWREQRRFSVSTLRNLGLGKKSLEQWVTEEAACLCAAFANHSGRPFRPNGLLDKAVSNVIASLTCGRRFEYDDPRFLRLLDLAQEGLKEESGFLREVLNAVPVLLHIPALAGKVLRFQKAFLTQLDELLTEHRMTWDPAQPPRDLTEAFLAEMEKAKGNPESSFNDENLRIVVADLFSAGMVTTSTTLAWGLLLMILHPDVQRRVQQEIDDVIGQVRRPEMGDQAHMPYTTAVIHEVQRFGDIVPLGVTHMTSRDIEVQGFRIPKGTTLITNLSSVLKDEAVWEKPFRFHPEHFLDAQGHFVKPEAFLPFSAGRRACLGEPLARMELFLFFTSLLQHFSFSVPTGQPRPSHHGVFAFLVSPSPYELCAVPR
Chain of Papain (Carica papaya) (P00784 whole entry, looked up): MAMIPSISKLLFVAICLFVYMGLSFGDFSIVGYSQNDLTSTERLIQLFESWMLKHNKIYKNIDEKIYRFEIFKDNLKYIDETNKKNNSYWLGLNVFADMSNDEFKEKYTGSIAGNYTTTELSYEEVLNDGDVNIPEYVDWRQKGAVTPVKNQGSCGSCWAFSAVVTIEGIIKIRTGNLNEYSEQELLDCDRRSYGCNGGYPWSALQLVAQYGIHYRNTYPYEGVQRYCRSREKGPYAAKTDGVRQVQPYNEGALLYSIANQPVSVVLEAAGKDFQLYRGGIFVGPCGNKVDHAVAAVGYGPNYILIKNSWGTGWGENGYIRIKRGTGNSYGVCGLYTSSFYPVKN

As to `C[C@@H]1[C@@H](C(=O)C[C@H]2O[C@@H]3O[C@]4(C)CC[C@@H]5[C@H](C)CC[C@@H]([C@H]2C)[C@@]35OO4)O[C@@H]2O[C@]3(C)CC[C@H]4[C@H](C)CC[C@@H]1[C@@]24OO3`, in [1], the Potency entry was “inactive”. For the same compound, the result in experiment [2] was inactive.

For the compound `N[C@@H](Cc1ccc(Oc2cc(I)c(O)c(I)c2)c(I)c1)C(=O)O`, the Potency entry in [3] and in [4] was “inactive” throughout. For the same compound, the outcome in experiment [2] was inactive. Also, the Potency is 19.5 µM (active) in experiment [5] and 3.89 µM (active) in experiment [6].

In the case of `Cn1cnc2c(F)c(Nc3ccc(Br)cc3Cl)c(C(=O)NOCCO)cc21`, the Potency entry in experiment [7] is “inactive”. The activity change, negative = inhibition in experiment [8] was -32.9%.

In the case of `COC(=O)Nc1nc2ccc(C(=O)c3cccs3)cc2[nH]1`, the Potency result in experiment [7] was “inactive”. Also, the activity change, negative = inhibition in experiment [8] is -61.3%. Also, the Potency in experiment [9] is 0.152 µM (active).

On to `C[C@@H]1CC(=O)NN=C1c1ccc(NN=C(C#N)C#N)cc1`, for which, in experiment [7], the Potency entry was “inactive”.

As for `O[C@@H](CNC[C@H](O)[C@H]1CCc2cc(F)ccc2O1)[C@@H]1CCc2cc(F)ccc2O1`, the Potency in experiment [8] is 22.4 µM (active).

Consider `CCCN1CCC[C@@H]2Cc3nc(N)ncc3C[C@H]21`, for which the Potency entry (in [1]; in experiment [4]; in [6]; in the experiment with Papain (Carica papaya)) was “inactive” in each case. Further, in [2], the result was inactive. Further, the Potency in experiment [5] was 9.77 µM (active).

Regarding `COc1cc2c(N3CCN(C(=O)Nc4ccc(OC(C)C)cc4)CC3)ncnc2cc1OCCCN1CCCCC1`, the Potency result in experiment [7] was “inactive”.

Regarding `N#CC(C#N)=Cc1ccc(O)c(O)c1`, the Potency result (in experiment [3]; in experiment [1]; in [4]; in experiment [6]; in the experiment with Papain (Carica papaya)) was “inactive” throughout.

As to `CCOP(=S)(OCC)Oc1cc(C)nc(C(C)C)n1`, the Potency entry in experiment [3], in [1], in experiment [4] and in experiment [5] was “inactive” throughout. In addition, the Potency in experiment [6] was 1.95 µM (active).

Turning to `COc1cc(NCc2ccc3nc(N)nc(N)c3c2C)cc(OC)c1OC`, the Potency in experiment [7] was 11.2 µM (active) and 1.12 µM (active); in [8], 2.82 µM (active).

Consider `CO[C@]12CC[C@@]3(C[C@@H]1[C@](C)(O)C(C)(C)C)[C@@H]1Cc4ccc(O)c5c4[C@@]3(CCN1CC1CC1)[C@H]2O5`, for which the Potency entry in experiment [3] and in [1] was “inactive” in each case. Also, the Potency in [5] is 0.353 µM (active).

Regarding `Cc1sc2c(c1C)C(c1ccc(Cl)cc1)=N[C@@H](CC(=O)OC(C)(C)C)c1nnc(C)n1-2`, the Potency result in [1], in experiment [5] and in experiment [7] was “inactive” each time. The outcome in [2] was inactive. The Potency in experiment [6] was 10.7 µM (active). Further, the activity change, negative = inhibition in [8] was -18.3%.

As to `N[C@@H](Cc1cc(I)c(Oc2cc(I)c(O)c(I)c2)c(I)c1)C(=O)O`, the Potency result in experiment [7] was “inactive”. Besides, the activity change, negative = inhibition in experiment [8] was -14.2%.

On to `CNC(=O)c1ccc(N2C(=S)N(c3ccc(C#N)c(C(F)(F)F)c3)C(=O)C23CCC3)cc1F`, for which the Potency result in experiment [1], in experiment [5] and in experiment [7] was “inactive” in each case. For the same compound, the outcome in [2] was inactive. The Potency in experiment [6] was 16.9 µM (active). Besides, the activity change, negative = inhibition in experiment [8] was -17.3%.

Take `C[C@@H]1[C@@H](CC(C[C@H]2O[C@@H]3O[C@]4(C)CC[C@@H]5[C@H](C)CC[C@@H]([C@H]2C)[C@@]35OO4)C[S+](=O)([O-])c2ccc(COC(=O)N(C)C)cc2)O[C@@H]2O[C@]3(C)CC[C@H]4[C@H](C)CC[C@@H]1[C@@]24OO3` (some centres not stated): the Potency result in experiment [1] was “inactive”. Besides, in experiment [2], the outcome was inactive.

As to `C=CC(=O)Nc1cc2c(Nc3ccc(F)c(Cl)c3)ncnc2cc1OCCCN1CCOCC1`, the Potency in experiment [7] is 35.5 µM (active).

Turning to `CC1NCCOC1c1ccccc1` (configuration not stated), the Potency result in experiment [3], in experiment [1], in experiment [4] and in experiment [6] was “inactive” in each case.

For the compound `CC(C)Oc1ccc2c(=O)c(-c3ccccc3)coc2c1`, the Potency result in [7] and in experiment [8] was “inactive” throughout.

For the compound `CC1=C2C[C@@H]3[C@@H](CC=C4C[C@@H](O)CC[C@@]43C)[C@@H]2CC[C@]12O[C@H]1C[C@H](C)CN[C@H]1[C@H]2C`, in [1], the Potency entry was “inactive”. In addition, the outcome in experiment [2] was inactive.

As to `Cc1ccc(-n2nc(C(C)(C)C)cc2NC(=O)Nc2ccc(OCCN3CCOCC3)c3ccccc23)cc1`, the Potency result in experiment [7] was “inactive”. The activity change, negative = inhibition in experiment [8] was -13.7%.

Turning to `CNC(=O)N1N=C(c2ccc(N)cc2)c2cc3c(cc2CC1C)OCO3` (configuration not stated), the Potency entry in experiment [1] and in experiment [5] was “inactive” each time. Also, in experiment [2], the outcome was inactive. Besides, in experiment [6], the Potency was 1.51 µM (active).

As for `CCN(CC)CCN1C(=O)CN=C(c2ccccc2F)c2cc(Cl)ccc21`, the Potency entry in [3], in experiment [1], in [4] and in experiment [6] was “inactive” throughout. In addition, in experiment [5], the Potency was 13.8 µM (active).

For the compound `O=c1oc2ccccc2c(O)c1C(CC(O)c1ccc(-c2ccc(Br)cc2)cc1)c1ccccc1` (configuration not stated), the Potency result in experiment [3] is “inactive”. The outcome in experiment [2] was inactive. In [6], the Potency is 4.36 µM (active).

Consider `COc1cccc2c1C(=O)c1c(O)c3c(c(O)c1C2=O)C[C@@](O)(C(=O)CO)C[C@@H]3O[C@H]1C[C@H](N)[C@H](O)[C@H](C)O1`, for which, in experiment [7], the Potency entry was “inactive”. Moreover, in [9], the Potency was 0.152 µM (active).
